Source: PubChem BioAssay
A number with no mark means an inactive call. For some of these results: Entries with a potency or affinity are not part of this list. Calls of active or inactive are those of the source. Unless noted, no rule for the calls is given here.

Key:
[1] = antimalarial activity against Dd2 strain (AID 2302;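 active = growth inhibition above 50% at the single 2 µM test dose, taken to imply half-maximal potency below 2 µM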;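 also: 0% = DMSO untreated growth and 100% = chloroquine plus artemisinin killed control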); conditions: P. falciparum Dd2 in RBCs, LDH growth readout, 72 h; at 2 µM; hits give high values
[2] = HepG2 cytotoxicity, primary screen, cytotoxicity control for P. falciparum antimalarial project, cell-based, ATP luminescence (AID 2303;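 active = inhibition above 50%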;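 also: 0% = DMSO wells and 100% = digitonin-killed cells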); conditions: HepG2 viability, 24-48 h, at 10 µM, hits give high values
[3] = target: L-lactate dehydrogenase (Plasmodium falciparum (isolate CDC / Honduras)) (UniProt Q27743); test: PfLDH activity inhibition – cell lysate, 3D7 strain, counter-screen for P. falciparum growth inhibition project (AID 2304);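 also: 0% = vehicle and 100% = reference inhibitor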; conditions: P. falciparum 3D7 crude extract, LDH APAD/NBT absorbance; at 2 µM; hits give high values
Sequence of L-lactate dehydrogenase (Plasmodium falciparum (isolate CDC / Honduras)) (Q27743 whole entry, looked up): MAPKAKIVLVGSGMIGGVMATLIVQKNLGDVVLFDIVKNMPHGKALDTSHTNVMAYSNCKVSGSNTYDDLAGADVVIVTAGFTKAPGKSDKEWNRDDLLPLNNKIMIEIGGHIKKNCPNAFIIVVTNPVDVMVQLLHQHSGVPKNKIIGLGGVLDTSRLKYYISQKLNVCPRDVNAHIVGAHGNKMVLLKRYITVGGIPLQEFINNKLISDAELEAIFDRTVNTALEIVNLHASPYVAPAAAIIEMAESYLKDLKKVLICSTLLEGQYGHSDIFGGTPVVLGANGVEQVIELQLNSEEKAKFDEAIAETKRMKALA

[4] = inhibition of 3D7 malaria parasite growth – strain 3D7 (AID 2306);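 also: 0% = DMSO wells and 100% = chloroquine plus artemisinin control wells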; conditions: P. falciparum 3D7 erythrocytic growth, LDH absorbance, 72 h; at 2 µM; hits give high values
[5] = target: Calcium-dependent protein kinase 1 (Plasmodium falciparum (isolate 3D7)) (UniProt P62344); test: PfCDPK1 kinase inhibitors, biochemical, TCAMS library (AID 1159585; cut-off not given, nearly all actives have IC50 up to about 0.98 µM;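 also: inhibitors leave more ATP so luminescence rises with inhibition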); conditions: recombinant PfCDPK1, Kinase-Glo ATP depletion luminescence
Sequence of Calcium-dependent protein kinase 1 (Plasmodium falciparum (isolate 3D7)) (P62344 whole entry, looked up): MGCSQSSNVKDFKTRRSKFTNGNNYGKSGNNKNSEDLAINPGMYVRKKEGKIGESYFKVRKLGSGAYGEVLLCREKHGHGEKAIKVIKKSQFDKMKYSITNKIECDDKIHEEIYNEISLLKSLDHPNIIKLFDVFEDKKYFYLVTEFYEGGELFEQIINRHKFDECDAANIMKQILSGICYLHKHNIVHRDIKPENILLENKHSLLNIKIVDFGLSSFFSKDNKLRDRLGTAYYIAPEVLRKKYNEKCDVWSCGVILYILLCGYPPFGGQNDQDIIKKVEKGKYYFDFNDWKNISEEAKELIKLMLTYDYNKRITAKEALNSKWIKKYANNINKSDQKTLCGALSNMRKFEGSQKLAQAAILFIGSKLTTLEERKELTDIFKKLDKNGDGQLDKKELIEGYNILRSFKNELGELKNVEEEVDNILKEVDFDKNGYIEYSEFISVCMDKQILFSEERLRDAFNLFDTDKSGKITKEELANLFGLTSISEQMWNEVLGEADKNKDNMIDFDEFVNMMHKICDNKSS

[6] = target: Plasmodium falciparum protein kinase 6 (PK6, PF3D7_1337100) (UniProt Q8IDW1); test: PfPK6 kinase inhibitors, biochemical, TCAMS library (AID 1159586); conditions: recombinant PfPK6, Kinase-Glo ATP depletion luminescence
Sequence of Plasmodium falciparum protein kinase 6 (PK6, PF3D7_1337100) (Q8IDW1 1-305): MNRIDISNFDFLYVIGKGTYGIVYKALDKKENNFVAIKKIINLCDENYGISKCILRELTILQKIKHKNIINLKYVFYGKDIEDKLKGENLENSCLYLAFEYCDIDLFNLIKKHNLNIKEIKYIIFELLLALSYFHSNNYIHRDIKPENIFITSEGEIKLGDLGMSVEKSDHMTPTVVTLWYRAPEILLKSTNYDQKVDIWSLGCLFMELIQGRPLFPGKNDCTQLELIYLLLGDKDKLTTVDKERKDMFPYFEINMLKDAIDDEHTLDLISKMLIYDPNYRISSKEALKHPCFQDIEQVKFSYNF

[7] = target: Protein kinase 7 (PK7), Plasmodium falciparum 3D7 (PF3D7_0213400) (UniProt Q7YTF7); test: inhibition of Plasmodium PK7 catalytic activity – biochemical, TCAMS antimalarial set, Kinase-Glo luminescence (AID 1159587); conditions: recombinant PfPK7, Kinase-Glo ATP depletion luminescence
Sequence of Protein kinase 7 (PK7), Plasmodium falciparum 3D7 (PF3D7_0213400) (Q7YTF7 1-343): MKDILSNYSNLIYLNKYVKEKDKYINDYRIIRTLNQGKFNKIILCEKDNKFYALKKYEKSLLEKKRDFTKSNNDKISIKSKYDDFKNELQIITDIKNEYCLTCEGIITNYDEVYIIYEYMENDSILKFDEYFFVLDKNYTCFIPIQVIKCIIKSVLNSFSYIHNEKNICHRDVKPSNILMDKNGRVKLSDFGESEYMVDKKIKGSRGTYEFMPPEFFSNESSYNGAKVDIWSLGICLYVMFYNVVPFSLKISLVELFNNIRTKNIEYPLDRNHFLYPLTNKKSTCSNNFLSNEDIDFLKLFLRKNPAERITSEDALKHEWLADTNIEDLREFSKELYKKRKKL

[8] = target: Calcium-dependent protein kinase 4 (Plasmodium falciparum (isolate 3D7)) (UniProt Q8IBS5); test: PfCDPK4 kinase inhibitors, biochemical, TCAMS library (AID 1159588; cut-off not given, nearly all actives have IC50 up to about 0.91 µM); conditions: recombinant PfCDPK4, Kinase-Glo ATP depletion luminescence
Sequence of Calcium-dependent protein kinase 4 (Plasmodium falciparum (isolate 3D7)) (Q8IBS5 whole entry, looked up): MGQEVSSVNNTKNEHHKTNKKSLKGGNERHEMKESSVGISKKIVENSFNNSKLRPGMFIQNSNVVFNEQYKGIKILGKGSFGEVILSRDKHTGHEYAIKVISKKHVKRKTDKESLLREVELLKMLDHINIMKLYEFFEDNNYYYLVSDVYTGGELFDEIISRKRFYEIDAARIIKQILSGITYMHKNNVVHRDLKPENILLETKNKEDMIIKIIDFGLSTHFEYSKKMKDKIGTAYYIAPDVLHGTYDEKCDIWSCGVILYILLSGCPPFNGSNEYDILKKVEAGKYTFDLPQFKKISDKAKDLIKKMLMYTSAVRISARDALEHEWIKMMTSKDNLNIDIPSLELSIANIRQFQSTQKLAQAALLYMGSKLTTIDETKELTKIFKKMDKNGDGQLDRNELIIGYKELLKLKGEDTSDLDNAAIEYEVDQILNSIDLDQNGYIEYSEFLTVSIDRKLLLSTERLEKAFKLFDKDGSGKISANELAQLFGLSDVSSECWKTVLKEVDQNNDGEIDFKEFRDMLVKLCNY

O=C(c1ccc([N+](=O)[O-])o1)N1CCN(c2nc3c(F)cc(F)cc3s2)CC1
growth inhibition [1]: 86% (active)
inhibition [2]: -7%
inhibition [3]: -4%
growth inhibition [4]: 93% (active)
outcome [5]: inactive
outcome [6]: inactive
outcome [7]: inactive
outcome [8]: inactive

C=CCc1cccc(CN2CCC(c3cc(=O)[nH]c(-c4ccccn4)n3)CC2)c1O
growth inhibition [1]: 75% (active)
inhibition [2]: 46%
inhibition [3]: -2%
growth inhibition [4]: 91% (active)
outcome [5]: inactive
outcome [6]: inactive
outcome [7]: inactive
outcome [8]: inactive

O=C(Nc1cccc(Cl)c1Cl)N1CCc2cc3nccc(N4CCN5CCC[C@H]5C4)c3cc21
growth inhibition [1]: 100% (active)
inhibition [2]: 9%
inhibition [3]: -1%
growth inhibition [4]: 98% (active)
outcome [5]: inactive
outcome [6]: inactive
outcome [7]: inactive
outcome [8]: inactive

Cc1cn(CC(=O)Nc2cccc(-c3cccc(-c4nc5ccc(C(F)(F)F)cc5[nH]4)c3)c2)c(=O)[nH]c1=O
growth inhibition [1]: 51% (active)
inhibition [2]: 15%
inhibition [3]: -1%
growth inhibition [4]: 92% (active)
outcome [5]: inactive
outcome [6]: inactive
outcome [7]: inactive
outcome [8]: inactive

COc1ccc(Nc2nccc(-c3ccc4c(-c5ccsc5)cnc(N)c4c3)n2)cc1
growth inhibition [1]: 98% (active)
inhibition [2]: 38%
inhibition [3]: -1%
growth inhibition [4]: 101% (active)
outcome [5]: inactive
outcome [6]: inactive
outcome [7]: inactive
outcome [8]: inactive

COc1c(C)cc(I)cc1CNCCCNc1cc(=O)c2ccccc2[nH]1
growth inhibition [1]: -2%
inhibition [2]: -1%
inhibition [3]: 2%
growth inhibition [4]: 84% (active)
outcome [5]: inactive
outcome [6]: inactive
outcome [7]: inactive
outcome [8]: inactive

Oc1ccc(Br)cc1C(O)CNCc1ccccc1OCc1ccccc1 (centres undefined)
growth inhibition [1]: 100% (active)
inhibition [2]: 25%
inhibition [3]: 4%
growth inhibition [4]: 101% (active)
outcome [5]: inactive
outcome [6]: inactive
outcome [7]: inactive
outcome [8]: inactive

CN(CC(=O)Nc1ccc(F)cc1)C(=O)c1ccc(-c2ccc(F)cc2)o1
growth inhibition [1]: 84% (active)
inhibition [2]: 3%
inhibition [3]: -2%
growth inhibition [4]: 89% (active)
outcome [5]: inactive
outcome [6]: inactive
outcome [7]: inactive
outcome [8]: inactive

Cc1cccc2[nH]c(-c3cccc(-c4ccc(CNCCNC(=O)c5ccnn5C)cc4)c3)nc12
growth inhibition [1]: 100% (active)
inhibition [2]: 21%
inhibition [3]: -2%
growth inhibition [4]: 102% (active)
outcome [5]: inactive
outcome [6]: inactive
outcome [7]: inactive
outcome [8]: inactive

CCN(CC)S(=O)(=O)c1ccc(Cl)c(C(=O)Nc2ccc3nc(C)sc3c2)c1
growth inhibition [1]: 94% (active)
inhibition [2]: 9%
inhibition [3]: -4%
growth inhibition [4]: 96% (active)
outcome [5]: inactive
outcome [6]: inactive
outcome [7]: inactive
outcome [8]: inactive

CCCCCCC(N)c1ccc(OCCCOc2ccc(C(N)CCCCCC)cc2)cc1 (centres undefined)
growth inhibition [1]: 70% (active)
inhibition [2]: 100% (active)
inhibition [3]: 1%
growth inhibition [4]: 88% (active)
outcome [5]: inactive
outcome [6]: inactive
outcome [7]: inactive
outcome [8]: inactive

COc1ccc(CN2CCCN(Cc3cccc(NC(=O)c4ccc(Cl)c(Cl)c4)c3)CC2)cc1
growth inhibition [1]: 19%
inhibition [2]: 38%
inhibition [3]: 5%
growth inhibition [4]: 86% (active)
outcome [5]: inactive
outcome [6]: inactive
outcome [7]: inactive
outcome [8]: inactive

N#Cc1ccc2c(c1)CCN(CCC1CCC(NC(=O)Nc3cnc4ccccc4c3)CC1)C2 (centres undefined)
growth inhibition [1]: 9%
inhibition [2]: 14%
inhibition [3]: 6%
growth inhibition [4]: 93% (active)
outcome [5]: inactive
outcome [6]: inactive
outcome [7]: inactive
outcome [8]: inactive

COc1cc(CNC[C@@H](O)[C@H](Cc2ccccc2)NC(=O)c2cc(OC(C)C)cc(N3CCCCS3(=O)=O)c2)cc(OC)c1
growth inhibition [1]: 94% (active)
inhibition [2]: 7%
inhibition [3]: 4%
growth inhibition [4]: 100% (active)
outcome [5]: inactive
outcome [6]: inactive
outcome [7]: inactive
outcome [8]: inactive

COc1ccc(CCCc2nc(N)nc(N)c2-c2ccc(Cl)cc2)cc1
growth inhibition [1]: 0%
inhibition [2]: 65% (active)
inhibition [3]: 2%
growth inhibition [4]: 94% (active)
outcome [5]: inactive
outcome [6]: inactive
outcome [7]: inactive
outcome [8]: inactive

COc1ccc(Nc2nccc(-c3ccc4ccnc(NCCCCN)c4c3)n2)cc1
growth inhibition [1]: 47%
inhibition [2]: 15%
inhibition [3]: 6%
growth inhibition [4]: 95% (active)
outcome [5]: inactive
outcome [6]: inactive
outcome [7]: inactive
outcome [8]: inactive

CCc1c(C)nc(-n2nc(C)cc2NC(=O)c2ccc(OC)cc2OC)[nH]c1=O
growth inhibition [1]: 57% (active)
inhibition [2]: 42%
inhibition [3]: 1%
growth inhibition [4]: 96% (active)
outcome [5]: inactive
outcome [6]: inactive
outcome [7]: inactive
outcome [8]: inactive

COC(=O)c1cccc(CNCc2cccc(-c3ccc(-c4nc5ccccc5[nH]4)cc3)c2)c1
growth inhibition [1]: 51% (active)
inhibition [2]: -3%
inhibition [3]: 4%
growth inhibition [4]: 99% (active)
outcome [5]: inactive
outcome [6]: inactive
outcome [7]: inactive
outcome [8]: inactive

COc1cc(Cc2cnc(N)nc2N)ccc1Oc1ccc(N)cc1
growth inhibition [1]: -1%
inhibition [2]: 0%
inhibition [3]: 6%
growth inhibition [4]: 93% (active)
outcome [5]: inactive
outcome [6]: inactive
outcome [7]: inactive
outcome [8]: inactive

CC(C)(CN1CCCC1)CN(Cc1ccc(-c2ccc(C(F)(F)F)cc2)cc1)C(=O)Cn1c(CCc2cccc(F)c2F)nc(=O)c2ccccc21
growth inhibition [1]: 64% (active)
inhibition [2]: 57% (active)
inhibition [3]: -3%
growth inhibition [4]: 97% (active)
outcome [5]: inactive
outcome [6]: inactive
outcome [7]: inactive
outcome [8]: inactive

CCN1CCC(N(Cc2ccc(-c3ccc(C(F)(F)F)cc3)cc2)C(=O)Cn2c(CCc3cccc(F)c3F)cc(=O)c3cn(C)nc32)CC1
growth inhibition [1]: 87% (active)
inhibition [2]: 27%
inhibition [3]: 2%
growth inhibition [4]: 95% (active)
outcome [5]: inactive
outcome [6]: inactive
outcome [7]: inactive
outcome [8]: inactive

CC1(C)N=C(N)N=C(N)N1OCCCOc1cc(Cl)c(Cl)cc1Cl
growth inhibition [1]: 95% (active)
inhibition [2]: 60% (active)
inhibition [3]: -1%
growth inhibition [4]: 95% (active)
outcome [5]: inactive
outcome [6]: inactive
outcome [7]: inactive
outcome [8]: inactive

COc1ccc2nccc(NCC3(O)CCC(NCc4ccc5c(n4)NC(=O)CS5)CC3)c2n1 (centres undefined)
growth inhibition [1]: 23%
inhibition [2]: 16%
inhibition [3]: 3%
growth inhibition [4]: 100% (active)
outcome [5]: inactive
outcome [6]: inactive
outcome [7]: inactive
outcome [8]: inactive

CCCCSc1ccc2nc(-c3c[nH]c4ccc(C#N)cc34)cn2c1
growth inhibition [1]: 37%
inhibition [2]: 3%
inhibition [3]: 3%
growth inhibition [4]: 94% (active)
outcome [5]: inactive
outcome [6]: inactive
outcome [7]: inactive
outcome [8]: inactive

CC(Cc1ccc(NC(=O)c2ccc(CC(C)NCc3ccc(Cl)c(Cl)c3)cc2)cc1)NCCc1cccc(Cl)c1 (centres undefined)
growth inhibition [1]: 33%
inhibition [2]: 26%
inhibition [3]: 4%
growth inhibition [4]: 92% (active)
outcome [5]: inactive
outcome [6]: inactive
outcome [7]: inactive
outcome [8]: inactive

COc1ccc(C2C(C(=O)Nc3ccc4c(c3)OCO4)c3cc(OC)c(OC)cc3C(=O)N2C)cc1 (centres undefined)
growth inhibition [1]: 54% (active)
inhibition [2]: 12%
inhibition [3]: -4%
growth inhibition [4]: 89% (active)
outcome [5]: inactive
outcome [6]: inactive
outcome [7]: inactive
outcome [8]: inactive

CN(C)Cc1c(O)ccc2[nH]c(-c3cccc(F)c3)nc12
growth inhibition [1]: 71% (active)
inhibition [2]: 9%
inhibition [3]: -2%
growth inhibition [4]: 99% (active)
outcome [5]: inactive
outcome [6]: inactive
outcome [7]: inactive
outcome [8]: inactive

CC(C)CCN1C(=O)C(NC(=O)Oc2ccccc2)C(=O)N(CC23CC4CC(CC(C4)C2)C3)c2ccccc21 (centres undefined)
growth inhibition [1]: 4%
inhibition [2]: 3%
inhibition [3]: 0%
growth inhibition [4]: 95% (active)
outcome [5]: inactive
outcome [6]: inactive
outcome [7]: inactive
outcome [8]: inactive

NCC1CCCN1Cc1cccc(-c2ccc(-c3nc4ccc(C(F)(F)F)cc4[nH]3)cc2)c1 (centres undefined)
growth inhibition [1]: 95% (active)
inhibition [2]: 20%
inhibition [3]: 0%
growth inhibition [4]: 100% (active)
outcome [5]: inactive
outcome [6]: inactive
outcome [7]: inactive
outcome [8]: inactive

COc1ccc(C(=O)CCC(=O)N(Cc2ccc(-c3ccc(CNCCc4ccc(S(C)(=O)=O)cc4)cn3)cc2)C2CCN(Cc3ccccc3)CC2)cc1F
growth inhibition [1]: 72% (active)
inhibition [2]: 20%
inhibition [3]: 2%
growth inhibition [4]: 99% (active)
outcome [5]: inactive
outcome [6]: inactive
outcome [7]: inactive
outcome [8]: inactive

COc1cc2c(cc1C(F)(F)F)N(C(=O)Nc1cccc(-c3ccc(CN(C)C)cc3)c1)CC2
growth inhibition [1]: 93% (active)
inhibition [2]: 95% (active)
inhibition [3]: 1%
growth inhibition [4]: 101% (active)
outcome [5]: inactive
outcome [6]: inactive
outcome [7]: inactive
outcome [8]: inactive

O=c1cc(NCCCCNCc2cccc(Cl)c2)[nH]c2ccccc12
growth inhibition [1]: 41%
inhibition [2]: 2%
inhibition [3]: -3%
growth inhibition [4]: 98% (active)
outcome [5]: inactive
outcome [6]: inactive
outcome [7]: inactive
outcome [8]: inactive

C[C@@H]1CN(CCCn2c3ccccc3c3ccc(C(=O)CCCN(C)C)cc32)C[C@H](C)N1
growth inhibition [1]: 6%
inhibition [2]: 26%
inhibition [3]: 3%
growth inhibition [4]: 100% (active)
outcome [5]: inactive
outcome [6]: inactive
outcome [7]: inactive
outcome [8]: inactive

O=C(NCCCCN1CCC(c2cccc3ccccc23)CC1)c1ccc(NC(=O)c2ccc(Cl)cc2)cc1
growth inhibition [1]: 39%
inhibition [2]: 20%
inhibition [3]: 2%
growth inhibition [4]: 99% (active)
outcome [5]: inactive
outcome [6]: inactive
outcome [7]: inactive
outcome [8]: inactive

O=S(=O)(NCCN1CCCC1)c1ccc(-c2cccc(CNCCc3cccs3)c2)cc1
growth inhibition [1]: 30%
inhibition [2]: 41%
inhibition [3]: -1%
growth inhibition [4]: 95% (active)
outcome [5]: inactive
outcome [6]: inactive
outcome [7]: inactive
outcome [8]: inactive

NC(N)=Nc1nc(-c2cccc(NC(=O)CCCCCCCON3C(N)=NC(N)=NC34CCCCC4)c2)cs1
growth inhibition [1]: 89% (active)
inhibition [2]: 1%
inhibition [3]: -8%
growth inhibition [4]: 96% (active)
outcome [5]: inactive
outcome [6]: inactive
outcome [7]: inactive
outcome [8]: inactive

CC(Cc1ccc(OCC(=O)NCC2CCN(CCc3cccc(Cl)c3)CC2)cc1)NCCc1cccc(Cl)c1 (centres undefined)
growth inhibition [1]: 85% (active)
inhibition [2]: 100% (active)
inhibition [3]: -8%
growth inhibition [4]: 96% (active)
outcome [5]: inactive
outcome [6]: inactive
outcome [7]: inactive
outcome [8]: inactive

COc1cc2c(cc1OC)CN(CCc1ccc(NC(=O)c3cc4cc(OC(F)(F)F)ccc4[nH]3)cc1)CC2
growth inhibition [1]: 20%
inhibition [2]: 36%
inhibition [3]: -3%
growth inhibition [4]: 99% (active)
outcome [5]: inactive
outcome [6]: inactive
outcome [7]: inactive
outcome [8]: inactive
